Where “and” joins values, the source holds several entries; their conditions need not be identical. Equal values may be shown once. Among all 5,500 compounds or so, about 2,000 (36%) were called active. Roughly 18% stayed inconclusive and do not appear here. Cut-off read from the data, not from the text of the source: active = normalized growth mostly below about 0.91 (no sharp cut-off); inconclusive = no clear call, values can overlap the other calls; inactive = mostly above about 0.92. The list shows a part of the results.
Test: chemical genetic growth profiling, strain panel (AID 1159580);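 note: tested at 20 µM; growth read once vehicle control cultures reached saturation at 30 °C; 1 = growth at the plate median or of vehicle wells; lower values mean less growth of the strain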
Conditions: S. cerevisiae deletion strains, growth OD

Measured: normalized growth

OC[C@H]1O[C@@H](O[C@@H]2[C@@H](CO)O[C@](O)(CO)[C@H]2O)[C@H](O)[C@@H](O)[C@H]1O
inactive: locus YAL021C, strain ccr4, stronger effect = lower value 1.02 | locus YAL026C, strain drs2, stronger effect = lower value 1.01 | locus YAL030W, strain snc1, stronger effect = lower value 1 | locus YBL061C, strain skt5, stronger effect = lower value 1.02 | locus YBR009C, strain hhf1, stronger effect = lower value 1.01 | locus YBR021W, strain FUR4, stronger effect = lower value 0.983 | locus YBR023C, strain chs3, stronger effect = lower value 0.995 | locus YBR171W, strain sec66, stronger effect = lower value 1.02 | locus YBR229C, strain ROT2, stronger effect = lower value 0.986 | locus YBR231C, strain swc5, stronger effect = lower value 1.01 | locus YBR279W, strain paf1, stronger effect = lower value 1.02 | locus YCL011C, strain gbp2, stronger effect = lower value 1.01 | locus YCL016C, strain dcc1, stronger effect = lower value 0.985 | locus YCL029C, strain bik1, stronger effect = lower value 0.988 | locus YCL069W, strain vba3, stronger effect = lower value 1.01 | locus YCR088W, strain abp1, stronger effect = lower value 1 | locus YDL005C, strain med2, stronger effect = lower value 1.03 | locus YDL035C, strain GPR1, stronger effect = lower value 1.01 | locus YDL040C, strain nat1, stronger effect = lower value 1.01 | locus YDL074C, strain BRE1, stronger effect = lower value 1 | locus YDL101C, strain DUN1, stronger effect = lower value 0.988 | locus YDL185W, strain tfp1, stronger effect = lower value 0.992 | locus YDL192W, strain arf1, stronger effect = lower value 0.993 | locus YDR001C, strain nth1, stronger effect = lower value 1.01 | locus YDR069C, strain doa4, stronger effect = lower value 1.02 | locus YDR101C, strain arx1, stronger effect = lower value 1.01 | locus YDR137W, strain rgp1, stronger effect = lower value 1.01 | locus YDR150W, strain NUM1, stronger effect = lower value 0.995 | locus YDR159W, strain sac3, stronger effect = lower value 1.01 | locus YDR162C, strain NBP2, stronger effect = lower value 1.01 | locus YDR195W, strain ref2 1.03 | locus YDR297W, strain sur2, stronger effect = lower value 1.01 | locus YDR318W, strain mcm21, stronger effect = lower value 0.981 | locus YDR334W, strain swr1, stronger effect = lower value 1.01 | locus YDR335W, strain msn5, stronger effect = lower value 1.02 | locus YDR388W, stronger effect = lower value 0.987 | locus YDR392W, strain spt3, stronger effect = lower value 0.949 | locus YDR502C, strain sam2, stronger effect = lower value 0.986 | locus YEL003W, strain gim4, stronger effect = lower value 1.01 | locus YEL037C, strain rad23, stronger effect = lower value 1 | locus YEL061C, strain CIN8 (second series), stronger effect = lower value 1.02 | locus YEL061C, strain CIN8, stronger effect = lower value 0.995 | locus YER015W, strain faa2, stronger effect = lower value 1 | locus YER016W, strain bim1, stronger effect = lower value 1.02 | locus YER110C, stronger effect = lower value 0.979 | locus YER111C, strain swi4, stronger effect = lower value 1 | locus YER155C, strain BEM2 (second series), stronger effect = lower value 1.03 | locus YER155C, strain BEM2, stronger effect = lower value 0.987 | locus YER167W, strain BCK2, stronger effect = lower value 0.995 | locus YFR010W, strain ubp6, stronger effect = lower value 1.02 | locus YGL078C, strain dbp3, stronger effect = lower value 0.963 | locus YGL086W, strain mad1, stronger effect = lower value 1 | locus YGL167C, strain pmr1, stronger effect = lower value 1.02 | locus YGL173C, strain kem1, stronger effect = lower value 1.01 | locus YGL227W, strain vid30, stronger effect = lower value 1.01 | locus YGL240W, strain doc1, stronger effect = lower value 1.03 | locus YGL248W, strain PDE1, stronger effect = lower value 0.983 | locus YGL253W, strain hxk2, stronger effect = lower value 0.99 | locus YGR135W, strain pre9, stronger effect = lower value 0.941 | locus YGR252W, strain gcn5, stronger effect = lower value 0.944 | locus YHR013C, strain ard1, stronger effect = lower value 1.03 | locus YHR027C, strain rpn1, stronger effect = lower value 1.01 | locus YHR030C, strain SLT2, stronger effect = lower value 0.993 and 0.984 | locus YHR079C, strain IRE1 (second series), stronger effect = lower value 0.983 | locus YHR079C, strain IRE1, stronger effect = lower value 0.989 | locus YHR094C, strain hxt1, stronger effect = lower value 0.979 | locus YHR129C, strain ARP1, stronger effect = lower value 0.992 | locus YHR142W, strain chs7, stronger effect = lower value 1 | locus YHR200W, strain rpn10, stronger effect = lower value 0.978 | locus YIL066C, strain RNR3, stronger effect = lower value 0.994 | locus YIL073C, strain SPO22, stronger effect = lower value 0.973 | locus YIL125W, strain kgd1, stronger effect = lower value 0.978 | locus YIR030C, strain dcg1, stronger effect = lower value 0.987 | locus YJL092W, strain hpr5, stronger effect = lower value 1.01 | locus YJL095W, strain BCK1 (second series), stronger effect = lower value 1.01 | locus YJL095W, strain BCK1, stronger effect = lower value 0.977 and 0.994 | locus YJL115W, strain asf1, stronger effect = lower value 1.01 | locus YJL129C, strain trk1, stronger effect = lower value 1.01 | locus YJL134W, strain LCB3, stronger effect = lower value 0.995 | locus YJL154C, strain vps35, stronger effect = lower value 1.02 | locus YJL164C, strain tpk1, stronger effect = lower value 0.984 | locus YJL166W, strain qcr8, stronger effect = lower value 1.01 | locus YJL168C, strain set2, stronger effect = lower value 0.976 | locus YJL187C, strain SWE1 (second series), stronger effect = lower value 0.993 | locus YJR043C, strain POL32, stronger effect = lower value 1.02 | locus YJR066W, strain TOR1, stronger effect = lower value 0.942

Reference: PubChem BioAssay AID1159580 (chemical genetic matrix, 2015)
